Bioassay records (PubChem BioAssay)
JMJD2E inh – qHTS Assay for Inhibitors of Human Jumonji Domain Containing 2E (JMJD2E) | AID 2147, 2009 | JMJD2E catalytic domain, FDH-coupled NADH fluorescence (FDH is formaldehyde dehydrogenase) | hit rate 1.6% among 230,000 | Potency, µM (highest dose often 57.1 µM), most hits filed as inhibitors; active = well fitted inhibition curve with a large enough effect, not every such curve was filed as active; inconclusive = small, poorly fitted or top-dose-only effect, or another doubt; inactive = no such curve, though single readings can be large or run the other way; note: nearly all actives have a fitted effect of over 50% in size
Target sequence (B2RXH2 1-337 limits assumed): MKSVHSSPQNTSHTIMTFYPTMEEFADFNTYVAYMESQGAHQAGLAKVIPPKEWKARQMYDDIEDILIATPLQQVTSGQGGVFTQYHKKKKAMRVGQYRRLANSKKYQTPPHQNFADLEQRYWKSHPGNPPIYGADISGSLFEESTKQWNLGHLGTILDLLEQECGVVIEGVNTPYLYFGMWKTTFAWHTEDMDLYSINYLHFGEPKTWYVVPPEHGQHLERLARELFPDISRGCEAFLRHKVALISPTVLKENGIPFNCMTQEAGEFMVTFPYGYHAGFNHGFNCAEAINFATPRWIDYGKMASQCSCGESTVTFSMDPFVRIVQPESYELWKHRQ
Tau FP inhib – qHTS for Inhibitors of Tau Fibril Formation, Fluorescence Polarization; K18 P301L tau heparin fibrillization, Alexa594 FP, 6 h; hit rate 0.39% among 280,000; Microtubule-associated protein tau (Homo sapiens), P10636; Potency, µM (top dose mostly 57.7 µM), actives largely listed as inhibitors; note: nearly all actives have a fitted effect of over 55% in size
Target sequence (P10636 561-689 P618L limits assumed): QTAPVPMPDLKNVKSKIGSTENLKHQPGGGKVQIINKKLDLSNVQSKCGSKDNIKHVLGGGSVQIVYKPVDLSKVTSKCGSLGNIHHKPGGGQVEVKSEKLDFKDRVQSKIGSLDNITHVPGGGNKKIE
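Recombinant K18 P301L […], labeled with Alexa 594 at 0.24 uM over 15 uM unlabeled; heparin inducer 20 uM final; 37 C, 6 hr; FP endpoint.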
Tau fibril ThT – qHTS for Inhibitors of Tau Fibril Formation, Thioflavin T Binding. Microtubule-associated protein tau (Homo sapiens), P10636. recombinant tau K18 P301L, heparin-induced fibrillization, ThT fluorescence. Potency, µM (doses to about 57.4 µM), actives largely listed as inhibitors. hit rate 2.1% among 270,000. AID 1460, 2008; note: nearly all actives have a fitted effect of over 55% in size
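Tau K18 P301L fragment (15 uM unlabeled plus 0.24 uM Alexa 594-labeled) in 100 mM sodium acetate pH 7 with compound, fibrillization induced by 20 uM heparin for 6 hr at 37 C. Thioflavin T (30 uM) added, fluorescence read after 1 hr (ex 450, em 510 nm).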
Tau fluor counter – Counterscreen qHTS for Inhibitors of Tau Fibril Formation, Fluorescence Polarization; tau K18 P301L (four-repeat tau fragment) Alexa594 fluorescence, heparin fibrillization; Potency, µM (top dose mostly 57.7 µM); hit rate 0.93% among 280,000; AID 1463, 2008; note: nearly all actives have a fitted effect of over 55% in size
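Human K18 P301L tau (15 uM unlabeled plus 0.24 uM Alexa 594-labeled, final) in 100 mM sodium acetate pH 7 was mixed with compound and 20 uM heparin and incubated 6 hr at 37 C.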
GoLoco inh red – qHTS Assay for Inhibitors of RGS12 GoLoco Motif Activity (Red Fluorophore). Gai1:RGS12 GoLoco peptide FP, rhodamine, 10 min. Potency, µM (doses to about 61.6 µM), hits mostly inhibitors. hit rate 0.44% among 230,000. AID 880, 2007; active = well fitted inhibition curve with a large enough effect, not every such curve was filed as active; inactive = no such curve, though single readings can be large or run the other way; note: nearly all actives have a fitted effect of over 30% in size
A number is an active result; n = inactive; u = inconclusive; x = no result shown; ! = a repeat was not active; [ ] = dose if it differs, or a comment. Most compounds without a hit are left out; they make up all but 3.4% or so of the library. Unless noted, calls come from the whole dose curve; as a rule, active = well fitted curve in the direction sought with a large enough effect; inconclusive = small, poorly fitted or top-dose-only effect, or another doubt; inactive = no such curve, though single readings can be large; an effect the other way counts as inactive or inconclusive.

SMILES	JMJD2E inh	Tau FP inhib	Tau fibril ThT	Tau fluor counter	GoLoco inh red
Cc1cc(C=C2C(=O)c3ccccc3C2=O)c(C)n1C	n	n	11µM	n	n
COc1cccc(NC(=O)Cc2ccccc2)c1	n	n	n	n	n
Oc1c(I)cc(Cl)c2cccnc12	14µM	u	u	u	n
O=C(O)c1cc(Nc2nc(N3CCOCC3)nc(N3CCOCC3)n2)ccc1Cl	n	n	n	n	n
Cc1sc2c(c1C)c(=O)n(Cc1ccccc1)c(=O)n2CC(=O)Nc1cccc(Cl)c1	x	32µM	u	n	x
COc1cc(/C=C(\C#N)C(=O)c2c[nH]c3ccccc23)cc(OC)c1O	n	n	15.8µM	n	n
Oc1ccc(-c2n[nH]c(C(F)(F)F)c2-c2ccccc2)c(O)c1	n	n	n	u	n
Cc1[nH]c(=S)c(C#N)c2c1CCCC2	n	n	n	n	n
COC(=O)c1ccc2c(=O)n(CCCCCC(=O)N3CCN(c4cc(Cl)ccc4C)CC3)c(=O)[nH]c2c1	x	n	n	n	x
COc1ccc(NCc2cc3ccc(OC)cc3n(CC(=O)Nc3cccc(OC)c3)c2=O)cc1	x	u	n	u	x
CCOc1cccc(C(=O)Nc2ccc(S(=O)(=O)N(Cc3ccccc3)c3ccccc3)cc2)c1	x	u	n	u	x
Cc1[nH]c2ccccc2c1SCCNC(=O)c1ccccc1F	x	n	u	25.1µM[quencher]	x
CC(C)(Oc1ccc(Cl)cc1)C(=O)Nc1nnc2n1CCS2	x	n	n	n	x
COc1cc(/C=C2\COC/C(=C\c3cc(OC)c(OC)c(OC)c3)C2=O)cc(OC)c1OC	n	u	8.9µM	n	n
COc1cc(NS(=O)(=O)c2ccc3[nH]c4c(c3c2)CCCC4)cc(OC)c1OC	x	n	n	u	x
COC/C=C/C1=CC2=CC(=O)C(C)(OC(=O)c3cnc4ccccc4n3)C(=O)C2=CN1c1ccccc1 (centres undefined)	n[11.4 µM]	u	13µM!	u	n[14.2 µM]
O=[N+]([O-])c1ccc(S(=O)(=O)Cc2ccccc2)c([N+](=O)[O-])c1	x	x	x	x	n[14.2 µM]
Cc1ccc(NS(=O)(=O)c2ccc3[nH]c4c(c3c2)CCCCCC4)cc1	x	u	n	11µM[quencher]	x
Cc1ccc(S(=O)(=O)Nc2ccc(-c3nc4cc(NS(=O)(=O)c5ccc(C)cc5)ccc4o3)cc2)cc1	u	16µM	n	u	n
CCc1ccc(CNC(=O)CCc2c(C)nn(-c3ccc(N4CCCCC4)nn3)c2C)cc1	x	n	u	n	x
CN1CC=C2C(C#N)=C(N)C(C#N)(C#N)[C@H](c3ccoc3)[C@H]2C1	u	u	22.4µM	u	n
CN(C)c1ccc(P(=O)(OCc2ccccc2)C(O)c2ccncc2)cc1 (centres undefined)	20µM	n	u	n	n
c1ccc2sc(SN3CCOCC3)nc2c1	12.6µM	n	n	n	n
CCOC(=O)c1ccc(NS(=O)(=O)c2ccc3[nH]c4c(c3c2)CCCCC4)cc1	x	u	n	6.3µM[quencher]	x
O=C(/C=C\Nc1ccc2c(c1)OCO2)c1cccs1	n	n	2µM	u	n
SMILES	JMJD2E inh	Tau FP inhib	Tau fibril ThT	Tau fluor counter	GoLoco inh red
COc1ccc(/C=N/N=C2/NC(=O)CC(C(=O)O)S2)cc1 (centres undefined)	n	n	n	n	n
CCOc1ccc(N(CC)S(=O)(=O)N2CCCC(C(=O)Nc3cc(Cl)ccc3C)C2)cc1 (centres undefined)	x	n	n	n	x
CCc1c(C)sc2c1CCN(Cc1ccc(F)cc1)C2c1ccccc1 (centres undefined)	x	n	u	n	x
CCOc1ccc(NC(=O)c2cnn(-c3ccc(C)c(C)c3)c2C2CCN(C(=O)OC(C)(C)C)CC2)cc1	x	n	n	n	x
O=C1c2ccccc2C(=O)C12OC2c1ccc(Cl)cc1 (centres undefined)	u	u	3.2µM	n	n
CCCCCC(=O)Nc1nc(C)c(-c2csc(Nc3cc(OC)ccc3OC)n2)s1	u	n	15.8µM	11.2µM[quencher]	n
COc1cc(/C=C2\SC(c3ccc(C)cc3)=NC2=O)cc(OC)c1O	u	u	5µM	u	n
Cc1cc([N+](=O)[O-])ccc1NC(=O)c1ccco1	n	n	n	n	n
CC(C)(C)C1CCC(OC(=O)C[N+]2(C)CCCC2)CC1 (centres undefined)	n	n	n	n	7.08µM
CS(=O)(=O)NCCCNc1ccc(C(F)(F)F)cc1[N+](=O)[O-]	n	n	x	n	n
O=C(COc1ccc(Cl)cc1)Nc1nnc(S(=O)(=O)N2CCCCCC2)s1	x	n	u	n	x
Fc1ccc(-c2cc(-c3cccs3)cc(-c3ccccc3)n2)cc1	u	u	n	n	n
NNc1nc2c(F)cccc2s1	n	u	15.8µM	17.8µM[quencher]	n
Nc1cc(C(=O)O)c(N)c2c1C(=O)c1ccccc1C2=O	u	20µM	4.5µM	u	n
COc1ccccc1N(C(=O)CCl)c1cn(C(C)=O)c2ccccc12	n	n	n	n	n
COc1cccc(/C=N/NC(=O)C(=O)NCc2cccnc2)c1O	10µM	n	n	n	n
CC(=O)Nc1ccc2nc(SCCOc3ccc(C)cc3)sc2c1	x	u	n	n	x
Cc1cccc(N2C(S)=C(C#N)C(=O)NC2c2cccs2)c1 (centres undefined)	n	u	32µM	n	n
CCOc1ccc(/C=C/c2nc(C#N)c(NCCc3ccccc3)o2)cc1	x	n	u	n	x
O=C(COc1ccccc1Cl)N(Cc1ccco1)Cc1ccco1	x	n	n	n	x
O=C(O)c1cccc(C(=O)O)n1	8.9µM	n	n	n	n
Cc1ccc(C2C(C#N)=C(N)SC(N)=C2C#N)cc1	u	n	u	u	n
COc1ccc2nc(C)cc(SCC(=O)N/N=C/c3ccc(O)cc3O)c2c1	n	n	u	u	n
S=C(Nc1ccc(Cl)cc1)Nc1cccc2cnccc12	14µM	u	25µM	u	n
Cc1ccccc1OCCNc1cc(N2CCN(CCO)CC2)ccc1[N+](=O)[O-]	n	n	12.6µM	u	n
Nc1c(C(=O)Nc2ccc(F)cc2)sc2nc(-c3ccco3)ccc12	u	n	6.31µM	u	n
Cc1cccc(C2C3=C(Nc4[nH]n(-c5ccccc5)c(=O)c42)c2ccccc2C3=O)c1 (centres undefined)	n	n	15.8µM	u	n
